Test results published in PubChem BioAssay (Tox21).
Records with an inconclusive call do not appear. The source made the active and inactive calls. The call rests on the fitted dose curve.

biological target: Beta-2 adrenergic receptor (Homo sapiens) (UniProt P07550); test: Adrenergic beta2 receptor (ADRB2) small molecule antagonists, cell-based qHTS assay (AID 1963592); details: CHO-ADRB2 cells, isoproterenol-stimulated cAMP HTRF ratio, 0.5 h; series mostly up to 92.4 µM; activity change, negative = inhibition: at the top concentration; further: nearly all actives have a fitted effect of over 50% in size
Text: U.S. Tox21 Program National Center for Advancing Translational Sciences [NCATS] Division of Preclinical Innovation [DPI] U.S. Environmental Protection Agency [EPA] National Institutes of Environmental Health Sciences [NIEHS] National Toxicology Program [NTP] U.S. Food and Drug Administration [FDA] Tox21 Assay Overview: Beta adrenergic receptors (Beta-ARs) belong to the G-protein coupled receptor (GPCR) superfamily, includes three subtypes - beta1, beta2, and beta3. Beta1-AR is the predominant receptor subtype expressed in the heart, and beta2-AR is expressed in the kidney, lung, blood vessel and in the heart, and beta3 is found in the adipocytes. Beta1 and 2 ARs couple to Gs protein and elevate cyclic adenosine mono phosphate (cAMP), which activates protein kinase A and leads to the downstream signaling responsible for the physiological actions. Beta-AR agonists or antagonists are the most prescribed therapeutic agents for heart failure and asthma, and these were one of the first target receptors for the rational drug design. Tox21 10K compound library was screened using the cAMP-Gs dynamic assay (Cisbio Bioassays, Shelton, CT) to identify agonists/antagonists of the Gs-coupled human adrenergic, beta2 receptor (ADRB2) in the CHO-ADRB2 cell line (Codex BioSolutions, Inc. Gaithersburg, MD), which stably over-expresses ADRB2. The principle of cAMP-Gs dynamic assay is based on HTRF technology, which facilitates the fluorescence resonance energy transfer (FRET) between donor Europium cryptate and acceptor d2-labeled cAMP. The cAMP generated within cells competes with the red acceptor, d2-labled cAMP, for binding to the monoclonal anti-cAMP-cryptate (Europium donor). An increase in intracellular cAMP leads to the disruption of FRET signal, and the signal is inversely proportional to the cAMP concentration. Propranolol HCl (Sigma-Aldrich, St. Louis, MO) was used as a positive control in the screening.
Tox21 Assay Protocol Summary: CHO-ADRB2 cells were dispensed at 1,000/well in 4uL assay medium into white/solid 1536-well plates (Greiner Bio-One North America Inc., Monroe, NC) using a Multidrop Combi dispenser (ThermoFisher Scientific, Waltham, MA). The assay plates were incubated at 37C and 5% CO2 for an overnight (18-20hr). Then positive control and test compounds dissolved in DMSO were transferred to the assay plates at 23nL using a Pintool station (Wako, San Diego, CA). Following the compound and positive control transfer, 1uL agonist-stimulation mix containing 1nM Isoproterenol HCl, 100uM IBMX and 25uM Ro-20-1724 was added to each well of the assay plates using BioRAPTR Flying Reagent Dispenser (FRD, Beckman Coulter, Brea, CA). The assay plates were incubated at room temperature for 0.5hr. Then 2.5ul each d2-labled cAMP and anti-cAMP-cryptate solutions were added separately to each well of the assay plates using an FRD and the assay plates were incubated at room temperature for 1hr. The fluorescence signal was measured at two different wavelengths (665nm and 615nm) using an Envision plate reader (Perkin Elmer, Shelton, CT). Data were expressed as the ratio of 665 nm/615 nm.
On the % scale 0 is the no-effect control and ±100 the full control effect; potency means the concentration at half of the fitted maximal effect.

Chain of Beta-2 adrenergic receptor (Homo sapiens) (P07550 whole entry, looked up): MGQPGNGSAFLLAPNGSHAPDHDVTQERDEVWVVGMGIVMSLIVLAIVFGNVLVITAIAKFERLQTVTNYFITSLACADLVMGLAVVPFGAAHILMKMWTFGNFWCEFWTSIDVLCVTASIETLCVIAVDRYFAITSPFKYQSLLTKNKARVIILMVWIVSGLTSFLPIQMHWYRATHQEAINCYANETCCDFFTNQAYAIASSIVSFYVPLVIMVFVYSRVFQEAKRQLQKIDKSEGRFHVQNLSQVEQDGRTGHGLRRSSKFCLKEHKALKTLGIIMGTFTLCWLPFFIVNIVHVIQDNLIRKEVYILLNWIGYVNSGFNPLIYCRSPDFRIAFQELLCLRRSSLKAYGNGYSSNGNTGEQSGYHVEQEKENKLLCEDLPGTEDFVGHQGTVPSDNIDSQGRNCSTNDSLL

| Structure (SMILES) | activity change, negative = inhibition | Potency |
| --- | --- | --- |
| CC(C)C(=O)Nc1cccc(C(F)(F)F)c1 | 0.895% [at 42.5 µM] (inactive) | – |
| N=C(N)c1ccc(OCCCOc2ccc(C(=N)N)cc2)cc1 | 0.671% [at 42.5 µM] (inactive) | – |
| CCOc1nc2cccc(C(=O)O)c2n1Cc1ccc(-c2ccccc2-c2nn[nH]n2)cc1 | -1.88% [at 42.5 µM] (inactive) | – |
| C[C@@]12C(=O)OC(=O)[C@]1(C)C1CCC2O1 | 3.89% [at 42.5 µM] (inactive) | – |
| C[C@]12CCC(=O)C=C1CC[C@@H]1[C@@H]2CC[C@@]2(C)[C@H]1CC[C@]2(O)C(=O)CO | -0.498% [at 42.5 µM] (inactive) | – |
| Clc1ccc(C(Cn2ccnc2)OCc2c(Cl)cccc2Cl)c(Cl)c1 (stereo not given) | -15% [at 42.5 µM] (inactive) | – |
| O[C@@H](CNC[C@H](O)[C@H]1CCc2cc(F)ccc2O1)[C@@H]1CCc2cc(F)ccc2O1 | – | 0.15 µM (active) |
| COCCO | 3.98% (inactive) | – |
| CC(=O)C1CCCCC1=O (stereo not given) | -5.98% (inactive) | – |
| COC(=O)/C=C\C(=O)O | -9.48% (inactive) | – |
| CCOC(=O)c1cccnc1 | -0.558% [at 42.5 µM] (inactive) | – |
| Cc1ccccc1CCO | -0.113% (inactive) | – |
| C=CC(=O)OCC1CCCO1 (stereo not given) | -6.38% (inactive) | – |
| COc1cc(C)ccc1O | 7.64% (inactive) | – |
| C=Cc1ccccc1C=C | 5.36% [at 240 µM] (inactive) | – |
| CCCCOCCOC(=O)c1cccnc1 | 12% [at 42.5 µM] (inactive) | – |
| CCCN1C[C@H](CSC)C[C@@H]2c3cccc4[nH]cc(c34)C[C@H]21 | -14.1% [at 42.5 µM] (inactive) | – |
| O=C1OC(OC(=O)c2cccnc2Nc2cccc(C(F)(F)F)c2)c2ccccc21 (stereo not given) | 5.61% [at 42.5 µM] (inactive) | – |
| CCOC(=O)C1=C(C)NC(C)=C(C(=O)OC)C1c1cccc(Cl)c1Cl (stereo not given) | -12.4% [at 42.5 µM] (inactive) | – |
| C/C=C(\C)C(=O)OCCc1ccccc1 | 4.44% (inactive) | – |

| Structure (SMILES) | activity change, negative = inhibition | Potency |
| --- | --- | --- |
| C=CCn1c(=O)n(CC=C)c(=O)n(CC=C)c1=O | -1.56% (inactive) | – |
| CC(C)CCOC(=O)CC(C)C | 6.91% (inactive) | – |
| Cc1cc(-c2ccccc2)nnc1NCCN1CCOCC1 | 3.66% [at 42.5 µM] (inactive) | – |
| CCCCC(CC)CN1C(=O)C2C3C=CC(C3)C2C1=O (stereo not given) | -6.37% (inactive) | – |
| NC(=O)C(=O)N/N=C/c1ccc([N+](=O)[O-])o1 | -3.86% [at 42.5 µM] (inactive) | – |
| Cc1c(C)c([N+](=O)[O-])c(C(C)(C)C)c([N+](=O)[O-])c1C | 3.89% (inactive) | – |
| CC(=O)Nc1ccc(C)c(Cl)c1 | -1.72% (inactive) | – |
| COc1ccccc1N1CCN(CCCNc2cc(=O)n(C)c(=O)n2C)CC1 | – | 13.3 µM (active) |
| CCCCCC(=O)OCCc1ccccc1 | 3.06% (inactive) | – |
| COc1ccc2c(c1)c(CC(=O)OCC(=O)O)c(C)n2C(=O)c1ccc(Cl)cc1 | -10.7% [at 42.5 µM] (inactive) | – |
| C[N+]12CCC(CC1)C(OC(=O)C(O)(c1ccccc1)c1ccccc1)C2 (stereo not given) | 7.49% [at 42.5 µM] (inactive) | – |
| COC(=O)c1ccc(OC)cc1 | 4.63% (inactive) | – |
| C=CN1CCCCCC1=O | 1.47% (inactive) | – |
| CCC(=O)c1cccc(Cl)c1 | -0.73% (inactive) | – |
| CC1CC(C)C(=O)C1=O (stereo not given) | -4.65% (inactive) | – |
| CC(C)Nc1nc(N)nc(Cl)n1 | 9.68% (inactive) | – |
| NC(=O)N1c2ccccc2CC(=O)c2ccccc21 | 6.86% [at 42.5 µM] (inactive) | – |
| CC1=C(C(=O)OC(C)C)C(c2cccc([N+](=O)[O-])c2)C(C(=O)OC2CN(C(c3ccccc3)c3ccccc3)C2)=C(N)N1 (stereo not given) | 0.144% [at 42.5 µM] (inactive) | – |
| O=[N+]([O-])c1cccc(S(=O)(=O)NCCNS(=O)(=O)c2cccc([N+](=O)[O-])c2)c1 | -3.37% [at 42.5 µM] (inactive) | – |
| O=C(O)c1ccc(Cl)cc1Cl | -11.3% (inactive) | – |
